Records with an inconclusive call do not appear. Activity calls are given as the source filed them. Calls follow the shape of the dose curve; as a rule, active = well fitted cell-killing curve with a large enough effect; inconclusive = small, poorly fitted or top-dose-only effect; inactive = flat fitted curve, though single readings scatter.

Assay [1] is described as follows: Cell Viability - LYMP2-016 (AID 984). Also: nearly all actives have a fitted effect of over 55% in size. Also: potency is read from the fitted curve at half-maximal effect. An outline of the steps:
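Acute toxicity in a Coriell human lymphoblastoid line is scored as loss of intracellular ATP over 24 h of treatment in complete medium. CellTiter-Glo signal is fitted across concentrations with the Hill equation to give AC50.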

Assay [2] can be described thus: Cell Viability - LYMP2-018 (AID 985).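 Also: compound exposure lasted 24 hr at 37 °C; nearly all actives have a fitted effect of over 50% in size.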 Also: potency is read from the fitted curve at half-maximal effect. An outline of the steps:
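Human lymphoblastoid cells (2500/well) were pre-incubated 5 hr at 37 C, then exposed to compounds for 24 hr at 37 C in complete medium. Viability was read as intracellular ATP by CellTiter-Glo luminescence; AC50 values came from Hill-equation fits.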

A short description of assay [3]: Cell Viability - LYMP1-002 - Assay at 40 hr (AID 994). Also: nearly all actives have a fitted effect of over 60% in size. Also: potency is read from the fitted curve at half-maximal effect. Summed up:
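Human lymphoblastoid cells, 2500/well in complete medium, were preincubated 5 hr at 37 C, then exposed to compounds for 40 hr at 37 C. Intracellular ATP was read by CellTiter-Glo luminescence after 30 min at room temperature; AC50 from Hill-equation fits.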

Assay [4] can be described thus: Cell Viability - LYMP2-012 (AID 982).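 Also: cellular ATP by luciferase luminescence where a drop means cytotoxicity; cells exposed to compound for one day before reading; nearly all actives have a fitted effect of over 55% in size.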 Also: potency is read from the fitted curve at half-maximal effect.
Assay [5] is described as follows: Cell Viability - LYMP2-014 (AID 983). Also: series mostly up to about 92 µM; nearly all actives have a fitted effect of over 50% in size. An outline of the steps: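 Human lymphoblastoid cells (2500/well) were pre-incubated 5 hr at 37 C, then exposed to compounds in complete medium for 24 hr at 37 C. Intracellular ATP was read by CellTiter-Glo luminescence after 30 min at room temperature; AC50 from Hill fits.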
The nature of assay [6]: Cell Viability - LYMP2-020 (AID 986). Also: nearly all actives have a fitted effect of over 55% in size. Also: potency is read from the fitted curve at half-maximal effect. An outline of the steps: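 Human lymphoblastoid cells, 2500/well, were pre-incubated 5 hr at 37 C, then exposed to compounds for 24 hr at 37 C in complete medium. Intracellular ATP was read by CellTiter-Glo luminescence, and AC50 was derived by Hill fitting of concentration-response data.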
Assay [7] is described as follows: Cell Viability - LYMP2-022 (AID 987). Also: nearly all actives have a fitted effect of over 55% in size. Also: potency is read from the fitted curve at half-maximal effect. An outline of the steps:
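Human lymphoblastoid cells, 2500/well, preincubated 5 hr at 37 C, then exposed to compounds over a concentration range for 24 hr at 37 C in complete medium. Viability read as intracellular ATP by CellTiter-Glo luminescence after 30 min at room temperature; AC50 from Hill fits.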

Assay [8] is described as follows: Cell Viability - LYMP2-024 (AID 988). Also: nearly all actives have a fitted effect of over 60% in size. Also: potency is read from the fitted curve at half-maximal effect. An outline of the steps: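 Human lymphoblastoid cells (2500/well) in complete medium were preincubated 5 hr at 37 C, then exposed to compounds for 24 hr at 37 C. Intracellular ATP was read by CellTiter-Glo luminescence; AC50 from Hill-equation fits of concentration-response data.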
A short description of assay [9]: Cell Viability - LYMP2-026 (AID 989). Also: nearly all actives have a fitted effect of over 50% in size. Summed up:
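Human lymphoblastoid cells (2500/well) in complete medium were preincubated 5 hr at 37 C, then exposed to compounds for 24 hr at 37 C. Cellular ATP was read by CellTiter-Glo luminescence; AC50 from Hill-equation fits of concentration-response data.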

Turning to `O.O.O.O.O.O.O.O=S(=O)([O-])[O-].[Co+2]`, the Potency entry in assay [1], in assay [2] and in [3] was “inactive” each time.

On to `Oc1ccc(/C=C/c2cc(O)cc(O)c2)cc1`, for which the Potency result in assay [4], in [5], in assay [1], in assay [2], in assay [6] and in assay [7] was “inactive” each time. In addition, the Potency result in assay [8] is “inactive”. For the same compound, the result in assay [9] was inactive.

`CCCCC`: the Potency entry in assay [4], in [5], in assay [1], in [2], in [6] and in [7] was “inactive” throughout. Besides, the Potency entry in assay [8] and in [3] was “inactive” in each case. In assay [9], the compound was called inactive.

`C/C=C/C=C/C(=O)O`: the Potency result in assay [4], in assay [5], in assay [1], in assay [2], in [6] and in assay [7] was “inactive” each time. The Potency result in [8] and in assay [3] was “inactive” in each case. Further, the compound was called inactive in assay [9].

In the case of `C[C@H](CCC(=O)O)[C@H]1CC[C@H]2[C@@H]3[C@H](O)C[C@@H]4C[C@H](O)CC[C@]4(C)[C@H]3C[C@H](O)[C@]12C`, the Potency result in assay [4], in assay [5], in [1], in assay [2], in [6] and in assay [7] was “inactive” each time. For the same compound, the Potency entry in assay [8] and in [3] was “inactive” each time. Further, the compound was called inactive in assay [9].

Consider `OC[C@H]1O[C@@H]2O[C@H]3[C@H](O)[C@@H](O)[C@@H](O[C@H]4[C@H](O)[C@@H](O)[C@@H](O[C@H]5[C@H](O)[C@@H](O)[C@@H](O[C@H]6[C@H](O)[C@@H](O)[C@@H](O[C@H]7[C@H](O)[C@@H](O)[C@@H](O[C@H]1[C@H](O)[C@H]2O)O[C@@H]7CO)O[C@@H]6CO)O[C@@H]5CO)O[C@@H]4CO)O[C@@H]3CO`, for which the Potency result in [4], in [5], in assay [1], in assay [2], in assay [6] and in assay [7] was “inactive” in each case. In addition, the Potency result in assay [8] and in assay [3] was “inactive” in each case. Moreover, the outcome in assay [9] was inactive.

As to `OB(O)O`, the Potency entry in assay [4], in assay [5], in assay [1], in assay [2], in assay [6] and in [7] was “inactive” in each case. Besides, the Potency entry in assay [8] and in assay [3] was “inactive” throughout. Also, the compound was classed as inactive in assay [9].

Turning to `O=c1n(CC2CO2)c(=O)n(CC2CO2)c(=O)n1CC1CO1` (stereo not drawn), the Potency was 25.1 µM (active) in assay [4]; 31.6 µM (active) in [1]; 15.8 µM (active) in assay [2]; 25.1 µM (active) in [6]; 31.6 µM (active) in assay [7]; 39.8 µM (active) in assay [8]. In [3], the Potency is 7.94 µM (active).

As for `CCOC(C)OCC`, the Potency result in assay [4], in assay [5], in assay [1], in assay [2], in [6] and in assay [7] was “inactive” each time. For the same compound, the Potency entry in [8] and in [3] was “inactive” throughout. Also, in [9], the outcome was inactive.

Turning to `NCCN`, the Potency result in [4], in assay [5], in assay [1], in [2], in assay [6] and in [7] was “inactive” each time. Further, the Potency result in [8] and in assay [3] was “inactive” throughout. The compound was classed as inactive in assay [9].

In the case of `COC(=O)c1ccccc1O`, the Potency result in assay [4], in assay [5], in [1], in assay [2], in assay [6] and in assay [7] was “inactive” in each case. Moreover, the Potency result in assay [8] and in assay [3] was “inactive” throughout. Also, in assay [9], the compound was classed as inactive.

Turning to `Cc1ccc(S(=O)(=O)O)cc1C`, the Potency entry in [4], in assay [5], in assay [1], in [2], in assay [6] and in assay [7] was “inactive” throughout. Further, the Potency result in assay [8] and in assay [3] was “inactive” each time. Moreover, the outcome in assay [9] was inactive.

For `CC[C@H]1OC(=O)[C@H](C)[C@@H](O[C@H]2C[C@@](C)(OC)[C@@H](O)[C@H](C)O2)[C@H](C)[C@@H](O[C@@H]2O[C@H](C)C[C@H](N(C)C)[C@H]2O)[C@](C)(O)C[C@@H](C)CN(C)[C@H](C)[C@@H](O)[C@]1(C)O`, the Potency entry in assay [4], in assay [5], in [1], in [2], in assay [6] and in assay [7] was “inactive” in each case. Moreover, the Potency entry in assay [8] and in assay [3] was “inactive” each time. The compound was called inactive in [9].

Turning to `NC(N)=O`, the Potency result in [4], in assay [5], in assay [1], in [2], in assay [6] and in assay [7] was “inactive” in each case. Besides, the Potency result in [8] and in assay [3] was “inactive” each time. Moreover, the compound was classed as inactive in assay [9].

Take `Nc1ccc(N=Nc2ccccc2)c(N)n1`: the Potency entry in [4], in assay [5], in [1], in assay [2], in assay [6] and in assay [7] was “inactive” each time. For the same compound, the Potency result in assay [8] and in assay [3] was “inactive” in each case. Moreover, the compound was classed as inactive in [9].

For `ClC(Cl)Cl`, the Potency entry in [4], in [5], in [1], in [2], in [6] and in assay [7] was “inactive” throughout. The Potency result in assay [8] and in [3] was “inactive” throughout. Besides, in assay [9], the call was inactive.

With `Oc1cccc(O)c1O`, the Potency entry in assay [4], in [5], in [1], in assay [2], in assay [6] and in [3] was “inactive” in each case. For the same compound, in assay [9], the compound was classed as inactive.

Take `C[C@H](CCC(=O)O)[C@H]1CC[C@H]2[C@@H]3CC[C@@H]4C[C@H](O)CC[C@]4(C)[C@H]3C[C@H](O)[C@]12C`: the Potency result in assay [1], in assay [2], in assay [6], in assay [7], in assay [8] and in assay [3] was “inactive” each time. Besides, the compound was classed as inactive in assay [9].

For `CC1=CC(=O)NS(=O)(=O)O1`, the Potency result in assay [4], in assay [5], in assay [1], in assay [2], in [6] and in [7] was “inactive” throughout. Also, the Potency result in assay [8] and in assay [3] was “inactive” throughout. The compound was classed as inactive in assay [9].

These data come from PubChem BioAssay (NCATS).
